HT1080NT lethal – qHTS for induction of synthetic lethality in tumor cells producing 2HG: qHTS for the HT-1080-NT fibrosarcoma cell line; HT-1080-NT fibrosarcoma viability, CellTiter-Glo ATP luminescence, 48 h; Potency, µM (top dose mostly 46.1 µM), for the others: at the top dose activity, negative = less viability, usual class: cytotoxic; actives 1.6% (n = 360,000); AID 686970, 2013;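 also: NT is the 2HG producing partner of a matched IDH1 knockdown line; potency is read from the fitted curve at half-maximal effect; 0% = DMSO-treated cells and -100% = media-only wells without cells; nearly all actives have a fitted effect of over 55% in size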
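Toxicity toward the 2HG-producing NT line was scored as %Activity, normalised to DMSO and no-cell wells, from CellTiter-Glo luminescence after 48 hours' treatment.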
IL1B secr inh – qHTS for Inhibitors of Inflammasome Signaling: IL-1-beta AlphaLISA Primary Screen. THP-1 LPS/ATP IL-1B secretion, AlphaLISA, 16 h; stronger effect = lower value. activity change, % at 57.5 µM. actives 4.7% (n = 360,000). AID 743279, 2014; in the data active = activity change below about -50%; inconclusive = mostly about -30% to -49%
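Secreted IL-1B measured by AlphaLISA bead assay after 16 h compound exposure of THP-1 cells; compounds (final up to 57.5 uM) added 1 h before LPS (250 ng/mL) and ATP (1.25 mM) stimulation; lower signal means less secretion.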
DT40 TDP1 no CPT – qHTS for Inhibitors of human tyrosyl-DNA phosphodiesterase 1 (TDP1): qHTS in cells in absence of CPT; Potency, µM (titrated, usually from 46.2 µM), without a hit: top-dose activity change, negative = growth inhibition, hits mostly inhibitors; DT40 Tdp1-/- hTDP1 cells, no CPT, ATP luminescence, 48 h; actives 15% (n = 420,000); also: potency is read from the fitted curve at half-maximal effect; nearly all actives have a fitted effect of over 55% in size
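A cellular qHTS used chicken DT40 cells lacking endogenous Tdp1 but carrying stably transfected human TDP1. Compounds were applied without camptothecin, and cell growth kinetics were judged by ATP-dependent luminescence after ≥48 hr.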
DT40 TDP1 CPT – qHTS for Inhibitors of human tyrosyl-DNA phosphodiesterase 1 (TDP1): qHTS in cells in presence of CPT. chicken DT40 Tdp1-/-;hTDP1 cells + 20 nM CPT, ATP luminescence, 48 h. AID 686979, 2013. Potency, µM (top dose mostly 46.2 µM), without a hit: at the top dose activity change, negative = growth inhibition, usual class: inhibitors. actives 12% (n = 420,000); also: potency is read from the fitted curve at half-maximal effect; nearly all actives have a fitted effect of over 55% in size
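Cell growth measured by CellTiter-Glo luminescence after a minimum 48 h, 37 C compound exposure with 20 nM CPT in Tdp1-knockout DT40 cells stably expressing hTDP1, seeded 400/well; qHTS titration format.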
ALOX12 inh – Primary qHTS assay for inhibitors of human arachidonate 12S-lipoxygenase (ALOX12): Round 2. purified 12hLO, xylenol orange hydroperoxide absorbance. AID 1671190, 2021. Polyunsaturated fatty acid lipoxygenase ALOX12 (Homo sapiens), P18054. Potency, µM (highest dose often 108 µM), for the others: at the highest dose activity change, negative = inhibition, hits mostly inhibitors. actives 1.1% (n = 580,000); also: potency is read from the fitted curve at half-maximal effect
Target sequence (P18054 whole entry, looked up): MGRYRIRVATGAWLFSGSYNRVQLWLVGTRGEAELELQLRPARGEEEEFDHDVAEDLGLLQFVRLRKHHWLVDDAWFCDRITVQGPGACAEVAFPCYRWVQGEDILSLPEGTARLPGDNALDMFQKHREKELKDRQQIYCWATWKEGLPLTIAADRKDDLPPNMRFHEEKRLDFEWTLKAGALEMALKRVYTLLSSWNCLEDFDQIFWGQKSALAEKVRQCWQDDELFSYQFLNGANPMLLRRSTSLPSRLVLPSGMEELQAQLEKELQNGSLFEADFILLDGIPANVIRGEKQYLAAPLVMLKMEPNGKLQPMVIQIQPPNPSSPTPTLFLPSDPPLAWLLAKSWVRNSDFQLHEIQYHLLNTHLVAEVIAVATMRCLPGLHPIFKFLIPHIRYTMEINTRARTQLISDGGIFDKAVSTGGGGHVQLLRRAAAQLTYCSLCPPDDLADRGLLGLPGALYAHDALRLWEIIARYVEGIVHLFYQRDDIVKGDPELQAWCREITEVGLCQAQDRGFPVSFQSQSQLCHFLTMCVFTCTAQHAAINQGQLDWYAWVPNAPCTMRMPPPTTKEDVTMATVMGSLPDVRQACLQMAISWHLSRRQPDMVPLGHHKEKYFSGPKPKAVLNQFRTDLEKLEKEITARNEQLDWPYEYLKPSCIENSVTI
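Purified human 12hLO at 150 nM in 25 mM Hepes, 0.01% Triton X-100, pH 7.0, preincubated 15 min at room temperature with compound. Reaction started with 40 uM arachidonic acid, 30 min at room temperature. Hydroperoxide measured by Fe-xylenol orange, 573/405 nm absorbance ratio.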
HT1080 IDH1KD tx – qHTS for induction of synthetic lethality in tumor cells producing 2HG: qHTS for the HT-1080-IDH1KD cell line | HT-1080 IDH1 knockdown viability, ATP luminescence, 48 h | Potency, µM (highest dose often 46.1 µM), inactives show at the highest dose activity, negative = toxicity, usual class: cytotoxic | actives 2% (n = 360,000);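 also: potency is read from the fitted curve at half-maximal effect; 0% = DMSO wells and -100% = cell-free medium wells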
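Knockdown cells (IDH1KD HT-1080) received compounds 2 h after plating at 750 cells/well and were kept 48 h at 37 °C in 5% FBS RPMI. A CellTiter-Glo luminescence read gave % activity for curve fitting.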
The depositor's hits bear a star; ? = inconclusive; . = not tested or not shown; [ ] = dose if it differs, or a comment. Shown is part of a subset that was picked to be rich in hits. Unless noted, calls follow the shape of the dose curve; as a rule, active = well fitted curve in the direction sought with a large enough effect; inconclusive = small, poorly fitted or top-dose-only effect, or another doubt; inactive = no such curve, though single readings can be large; an effect the other way counts as inactive or inconclusive. Unless noted, % is scaled to controls: 0 for no effect and ±100 for the full control effect.

SMILES | HT1080NT lethal | IL1B secr inh | DT40 TDP1 no CPT | DT40 TDP1 CPT | ALOX12 inh | HT1080 IDH1KD tx
COCC(=O)NC[C@H]1C[C@@H]2CCN1C[C@@H]2c1cc(-c2ccc(OC)cc2)nn1C | . | . | . | . | 19%[176 µM] | .
COc1cc2c(c(OC)c1OC)-c1ccc(O)cc1C(NC(C)=O)CC2 (configuration not stated) | ? | 67 | 0.18µM* | 0.21µM* | -1% | ?
CN1CCN(C(=O)COc2ccc(-c3nc4ccccc4s3)cc2)CC1 | ? | -60* | 18µM* | -30% | -35% | -1%[9.24 µM]
CC[C@]1(C(=O)OC)[C@H]2C(=O)N(Cc3ccccc3)C(=O)[C@H]2[C@H]2CN=C(SCc3ccc(C(=O)OC)cc3)N21 | 4% | 19 | ? | 21µM* | -17% | -1%
O=C1NC(=O)C(=Cc2ccc(-c3cc(Cl)ccc3[N+](=O)[O-])o2)C(=O)N1 | -7% | -12 | ? | 16µM* | 6.3µM* | -4%
CC(C)CCN1CC2(C1)C(=O)Nc1ccccc12 | . | . | . | . | 2%[12.5 µM] | .
COC(=O)C1=C(c2ccc(F)cc2OCc2ccccc2)C[C@@H]2CC[C@H]1N2C(=O)NCc1ccco1 | -4% | 1 | ? | ? | ? | -2%
COc1ccccc1N1CCN(Cc2ccc(SC)cc2)CC1 | -4% | -6 | 21µM* | 16µM* | 0% | -2%
C=CCN(C)C(=O)[C@H]1CN2CCC1C[C@@H]2Cn1cc(-c2ccccc2)nn1 (some centres not stated) | . | . | . | . | 17%[176 µM] | .
O=S1(=O)NCC2(CCN(Cc3ccsc3)C2)Oc2ncccc21 (configuration not stated) | . | . | . | . | 10%[6.33 µM] | .
COc1cc(C2C(C#N)=C(N)Oc3cc(O)ccc32)cc(OC)c1OC (configuration not stated) | 0.56µM* | 20 | 1µM* | 1µM* | -21% | ?
COC(=O)C1=C(C)NC(C)=C(C(=O)OCC(C)=O)C1c1ccccc1[N+](=O)[O-] (configuration not stated) | . | . | 12µM* | 19µM* | . | .
O=C(/C=C/c1ccccc1)C1C(=O)c2ccccc2C1=O | 3% | 1 | 4.6µM* | 3.7µM* | -23% | -2%
C[C@H](CO)N1C[C@H](C)[C@@H](CN(C)S(=O)(=O)c2cccs2)Oc2ccc(NC(=O)Nc3ccc4c(c3)OCO4)cc2C1=O | 0% | ? | 18µM* | 21µM* | ? | -6%
C=CCn1c(O)c(C(C)=Nc2ccc(C(=O)OCC)cc2)c(=O)[nH]c1=O | 0% | 36 | ? | -23% | 5.6µM* | ?
COC(=O)C1=C(c2c(C)noc2C)C[C@@H]2CC[C@H]1N2C(=O)N1CCC(O)(c2ccc(Cl)cc2)CC1 | 4% | -5 | 21µM* | ? | -28% | 4%
CCOC(=O)C1(CCc2ccccc2)CCN(C2CCSCC2)CC1 | 0% | -18 | 6.5µM* | 8.2µM* | 5% | 11%
CC(C)(C)c1ccc(C(=O)Nc2ccc3nc(SCC(=O)N4CCCC4)sc3c2)cc1 | . | . | 4.1µM* | 8.2µM* | 0% | .
CCN(CC)C(=O)c1ccc(NC(=O)c2cccc(S(=O)(=O)N3CCN(Cc4ccccc4)CC3)c2)cc1 | -10% | ? | 13µM* | 18µM* | -2% | -28%
CC(Nc1ccc([N+](=O)[O-])c2cnccc12)C12CC3CC(CC(C3)C1)C2 (configuration not stated) | . | . | . | . | 1% | .
CCOc1ccc(C(=O)Nc2ccc3nc(SCC(=O)N4CCCC4)sc3c2)cc1 | . | . | ? | ? | 0% | .
COC(=O)C1=C(c2ccc(F)cc2F)C[C@@H]2CC[C@H]1N2C(=O)NCc1ccc(F)cc1 | -1% | -6 | ? | ? | ? | 0%
COc1cccc2c1NC1(C)c3ccccc3-n3nncc3CN1C2=O (configuration not stated) | . | . | . | . | -17% | .
COCCCn1c(N)c(C(=O)Nc2sc3c(c2C(=O)OC)CCCC3)c2nc3ccccc3nc21 | 0% | -72* | 18µM* | ? | -6% | 15%
Nc1cnn(-c2ccccc2)c(=O)c1Cl | 1% | 26 | 16% | 7% | ? | 0%
SMILES | HT1080NT lethal | IL1B secr inh | DT40 TDP1 no CPT | DT40 TDP1 CPT | ALOX12 inh | HT1080 IDH1KD tx
CCN(CC)C(=O)c1ccc(NC(=O)CCCSc2ccccc2)cc1 | 12% | -11 | ? | -2% | -17% | 0%
COc1ccc(-c2cc([C@H]3CN4CC[C@H]3C[C@@H]4CNC(=O)c3ccc(C)cc3)n(C)n2)cc1 | . | . | . | . | -18% | .
COC(=O)C1=C(c2ccccc2)C[C@@H]2CC[C@H]1N2C(=O)N1CCC(O)CC1 | 1% | 27 | 6% | -5% | 0% | 11%
COc1ccc(C=C(C#N)c2ccc(OC)cc2)cc1 | -1% | -58* | ? | ? | -12% | -11%
O=C(c1ccc(Cl)cc1)c1cn(Cc2ccccc2)c2cc3c(cc2c1=O)OCCO3 | . | . | 23µM* | ? | 0% | .
C#CCN(C)C[C@H]1CN2CC[C@H]1C[C@@H]2CNC(=O)c1ccc(C(F)(F)F)cc1 | . | . | . | . | 35%[176 µM] | .
O=C(Oc1ccc([N+](=O)[O-])cc1)N1CCN(Cc2cccc(Oc3ccccc3)c2)CC1 | . | . | . | . | -31%[57.4 µM] | .
Cc1cccc(NC(=O)CSc2nc3ccccc3c(=O)n2C)c1C | 1% | -10 | 4.1µM* | 8.2µM* | ? | -1%
CC(C)CCN1CCC2(COc3ccncc3[S+](=O)([O-])N2)C1 (configuration not stated) | . | . | . | . | 5%[6.33 µM] | .
